# Screens (PubChem BioAssay)
# A selection: hits, their analogues and other compounds. The true share with any hit is near 10%.
# HEK cytotox – HEK 293 cell cytotoxicity. HEK 293 viability, ATP luminescence (CellTiter-Glo), 48-72 h. Potency, µM (highest dose often 115 µM), for inactives: at the highest dose activity change, negative = cytotoxicity, usual class: inhibitors. 94,000 tested, 6.6% active; also: nearly all actives have a fitted effect of over 60% in size
#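 250 HEK 293 cells/well; compound by pintool; incubated 48 or 72 hr at 37 degree Celsius; CellTiter-Glo added, 10 min RT, luminescence imaged.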
# GPT2 inh – GPT2 alanine aminotransferase inhibition; Q8TD30; Recombinant GPT2, coupled pyruvate oxidase/HRP Amplex Red fluorescence; Potency, µM (doses to about 57.7 µM), inactives show top-dose activity change, negative = inhibition, hits mostly inhibitors; 100,000 tested, 0.25% active; AID 1671188; also: nearly all actives have a fitted effect of over 60% in size
#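 Recombinant GPT2 (10ng/uL) with 250uM a-KG and 2mM L-alanine, 30 min at room temperature, in HEPES pH 7.5 buffer. Pyruvate detected by pyruvate oxidase/HRP/Amplex Red fluorescence after 30 min in the dark; AOA (50uM) as positive control.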
# Luciferase inh – inhibitors of firefly (Photinus pyralis) luciferase; P08659; purified P. pyralis luciferase, luminescence, biochemical; Potency, µM (series often up to 115 µM), usual class: inhibitors; 76,000 tested, 2.5% active; AID 1347043; also: nearly all actives have a fitted effect of over 65% in size
#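 Luminescence read by CCD imager after adding enzyme (10nM final) to wells holding compound, titrated in qHTS. Substrates 10uM each D-luciferin and ATP; buffer 50mM Tris acetate pH 7.5, 10mM Mg acetate, Tween-20, BSA.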
# NPR1 antag – antagonists of human natriuretic peptide receptor Npr1; P16066; HEK293 hNpr1 GloSensor cGMP, ANP-stimulated luminescence; Potency, µM (top dose mostly 46.3 µM), for the others: at the highest dose activity change, negative = inhibition, most hits filed as inhibitors; 76,000 tested, 1.6% active; AID 1347048; calls by dose curve; also: nearly all actives have a fitted effect of over 60% in size
#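 HEK293 cells stably expressing human Npr1 and cGMP GloSensor pGS-40F, loaded 2 h with 2% GloSensor reagent, given compound 30 min at room temperature. Luminescence read before and 20 min after 0.1 nM hNppA.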
# NIH3T3 tox – cytotoxic compounds in NIH 3T3 cells | NIH 3T3 viability, CellTiter-Glo ATP luminescence, 48-72 h | Potency, µM (highest dose often 96.7 µM), inactives show at the highest dose activity change, negative = cytotoxicity, hits mostly inhibitors | 94,000 tested, 4.3% active | AID 1345082; also: nearly all actives have a fitted effect of over 55% in size
#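 Mouse fibroblast NIH 3T3 cells, 400 per well, received compound via pintool and were incubated for 48 or 72 hr prior to CellTiter-Glo ATP luminescence measurement.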
# * hit, by the source's call; i = inactive; ? = inconclusive; nt = not tested or not shown; [ ] = another dose, or the depositor's remark. Unless noted, calls follow the shape of the dose curve; as a rule, active = well fitted curve in the direction sought with a large enough effect; inconclusive = small, poorly fitted or top-dose-only effect, or another doubt; inactive = no such curve, though single readings can be large; an effect the other way counts as inactive or inconclusive. % is scaled to controls: 0 for no effect and ±100 for the full control effect; potency is read from the fitted curve at half-maximal effect.
SMILES,HEK cytotox,GPT2 inh,Luciferase inh,NPR1 antag,NIH3T3 tox
Cc1ccc(NC(=O)N2CCCC(c3noc(COc4ccccc4)n3)C2)c(C)c1 (stereo not given),?,i,?,13µM*,?
CCOC(=O)C[C@@H]1C[C@@H](C(C)C)[C@H](CNS(=O)(=O)c2ccccc2)C=C1C,63µM*,-5%[88.5 µM],i,?,?
CN(Cc1cccc(N2CCN(S(=O)(=O)c3ccccc3C(F)(F)F)CC2)c1F)S(C)(=O)=O,35µM*,nt,nt,nt,?
CC1(O)CCCN(c2ccc(-c3nc(CCCc4ccccc4)no3)cn2)C1 (stereo not given),32µM*,-9%,35µM*,?,?
COc1ccccc1-c1[nH]nc2ncc(-c3cccc(F)c3)nc12,nt,-6%[88.5 µM],nt,nt,nt
O=C1CC(c2ccccc2)N(Cc2ccncc2)CCCN(C(=O)c2ccsc2)CCN1 (stereo not given),-7%,-3%,i,-1%,-15%
CN1CCN(C(=O)c2cc(-c3ccc(Cl)cc3Cl)nc3c2cnn3C)CC1,-4%,-17%,nt,nt,-22%
COc1cccc(C(=O)NC2CCN(c3ccc4nnc(C5CC5)n4n3)C2)c1 (stereo not given),?,nt,nt,nt,-23%
CCOc1ccccc1NC(=O)N1CC(n2cc(C(=O)N(C)C)nn2)C1,-4%,i,nt,nt,-15%
Cc1ccccc1CNC(=O)C1(c2ccc(NS(C)(=O)=O)cc2)CCCCC1,-29%,i,i,-1%,28µM*
COc1cccc(NC(=O)O[C@@H]2CC[C@]3(C)C(CC[C@@H](O)[C@H]3CC(=O)N3CCCC3)[C@]2(C)CO)c1 (stereo not given in full),-16%,-1%,i,-3%,-18%
O=C(NC1CCCC1)NC1CCN(c2nccc(Nc3ccccc3F)n2)CC1,?,i,nt,nt,?
O=C(c1ccco1)N1CC[C@@H]2COCCN(Cc3ccccc3)[C@@H]2C1,-10%,i,i,-14%,-10%
O=[S+]([O-])(NC1CCCN(Cc2ccc(-c3cncnc3)cc2)C1)c1cccs1 (stereo not given),?,i,nt,nt,?
Cc1noc(C)c1-c1cc2c(c(-c3ccccc3Oc3ccccc3)c1)C(=O)N(C)C2,?,?,i,-23%[70.6 µM],13µM*
Cc1ccccc1-c1nccn2c(C3CN(Cc4ccccc4O)C3)ncc12,89µM*,-24%[88.5 µM],i,2%[70.6 µM],100µM*
O=C(NCCc1ccccc1)c1ccc2nnc(-c3ccc(OC(F)(F)F)cc3)n2c1,?,i,nt,nt,?
Cc1cc(C)cc(-c2[nH]nc3ncc(-c4ccsc4)nc23)c1,?,-6%[88.5 µM],i,-13%[70.6 µM],25µM*
COc1ccccc1-c1nccc2c(=O)cc(-c3ccccn3)oc12,?,?,i,2%[70.6 µM],?
C=CCN(C)C(=O)[C@@H]1Cc2cn(Cc3cc(C)on3)c3cccc(c23)[C@H](CC(C)C)N1,71µM*,?,i,2%[70.6 µM],71µM*
O=C(NCCc1ccccc1)C1c2ccccc2C(=O)N(Cc2ccccc2)C12CCCC2 (stereo not given),40µM*,i,i,-12%,32µM*
O=[S+]([O-])(c1cccs1)N1CC(Oc2ccc(F)cc2F)C1,?,i,nt,nt,?
CCOc1ccc(C(=O)N2CCC(n3cc(-c4nc(-c5ccccc5)no4)nn3)CC2)cc1,?,i,?,-25%,-23%
O=C(c1ccc(F)cc1)N1CC(=O)N(C2CCC2)CC(O)C1 (stereo not given),-13%,nt,nt,nt,?
O=C(NCC1CCCCC1)c1nc2sccn2c1-c1ccncc1,?,-8%,nt,nt,?
SMILES,HEK cytotox,GPT2 inh,Luciferase inh,NPR1 antag,NIH3T3 tox
Cc1cccc(NC(=O)Cn2c(-c3ccc(Cl)cc3)nc(C)c(CCO)c2=O)c1C,-17%,2%,i,-2%,-7%
CC(C)NS(=O)(=O)c1ccc2c(c1)nc(-c1cc(C(C)(C)C)[nH]n1)n2C(C)C,45µM*,i,i,-1%,?
O=C(c1cnc2c(c1)N(C(=O)CCc1ccccc1)CCC2)N1CCC(c2ccccc2)CC1,79µM*,-5%,i,5%,?
O=[S+]([O-])(NC1CCN(c2ccc3nnc(-c4ccccc4)n3n2)C1)c1cccs1 (stereo not given),?,nt,nt,nt,-14%
Cc1ccc(-c2noc([C@@H]3C[C@@H](O)CN3Cc3cccc(OC(F)(F)F)c3)n2)cc1F,?,?,i,-12%,?
Cc1ccc(CN2CCCC(c3nc(-c4cccnc4)no3)CCNC(=O)CC2)s1 (stereo not given),89µM*,3%,i,-3%,?
Cc1ccc(N2Cc3c(NCCc4ccc(F)cc4)ncnc3N(C)CC2=O)cc1,?,?,i,0%,35µM*
COc1ccc(CN(C(=O)c2ccco2)c2ccc(CC(=O)NCc3ccc(F)cc3)cc2)cc1,?,i,i,-17%,20µM*
Cc1ccc(C(=O)NC2CCN(c3cc(-c4ccccc4)[nH]n3)CC2)cc1F,?,-1%,i,-14%,35µM*
Cc1ccc(C(=O)N2CCC3(CC2)NCCc2c3[nH]c3ccccc23)cn1,-14%,i,i,2%,-20%
CCCc1ccccc1OCC(=O)c1ccc2c(c1)N(CC(=O)NCC1CC1)C(=O)CO2,-29%,?,i,-10%,-22%
COc1cccc(-c2cc3c(=O)n(CCNC(=O)c4cc(C)cc(C)c4)ccn3n2)c1,-18%,i,?,-22%,-15%
COc1ccc(-c2cc(C[C@H]3CNCC[C@H]3CC(=O)N(C)Cc3ccccc3)no2)cc1,32µM*,1%[88.5 µM],i,-22%[70.6 µM],35µM*
O=C(NC1CCCCC1)C1CCc2nnc(-c3ccc(F)cc3)n21 (stereo not given),-12%[172 µM],-10%[88.5 µM],nt,nt,-14%[138 µM]
CCN(CC)Cc1cnc2c(C(=O)NCC(C)c3ccccc3)cnn2c1 (stereo not given),?,-1%,i,-1%,-3%
C=CCO[C@@H]1CCN2C(=O)c3cc(-c4cccc(C(F)(F)F)c4)ccc3NC(=O)[C@H]12,71µM*,-8%[88.5 µM],i,-1%[70.6 µM],?
CCCC(=O)Nc1cc(C2CCCC2)nn1C,i,-2%[88.5 µM],nt,nt,-2%[174 µM]
Cc1nn(-c2ccccc2)c2c1C(C1CC1)N(C1CCCN(C(=O)c3ccc(F)cc3)C1)C2=O (stereo not given),32µM*,nt,nt,nt,?
COc1cc(-c2nc(-c3c(C)noc3C)cc3c2cc(C)n3C)ccn1,?,-4%[88.5 µM],i,-1%[70.6 µM],?
CCc1noc(-c2cn(C3CCN(C(=O)c4cccc(OC)c4)CC3)nn2)n1,-15%,0%,i,-11%,-16%
Cc1ccc(C(=O)N[C@@H]2CN(Cc3ccncc3)C[C@H]2CN(C)C)cc1C,25µM*,2%,i,3%,-26%
Cc1cc(C)cc(C(=O)NC2CCN(c3cc(-c4ccccc4)[nH]n3)C2)c1 (stereo not given),?,-17%,i,6%,-20%
CC(C)(C)COC(=O)N1C[C@@H](CO)[C@@H]2Oc3c(F)cccc3[C@@H]21,?,nt,nt,nt,32µM*
O=C(c1ccc(Cl)nc1)N1CCN(C(=O)c2nc3cccnc3n(C3CCCC3)c2=O)CC1,-15%,i,nt,nt,-22%
